TDP1 cell noCPT: qHTS for Inhibitors of human tyrosyl-DNA phosphodiesterase 1 (TDP1): qHTS in cells in absence of CPT. AID 686978, 2013. Potency, µM (series often up to 46.2 µM), hits mostly inhibitors. 420,000 tested, 15% active. DT40 Tdp1-/- hTDP1 cells, no CPT, ATP luminescence, 48 h; also: nearly all actives have a fitted effect of over 55% in size
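Camptothecin absent (DMSO only). Human TDP1-complemented DT40 knockout cells, 400 cells/well, 37 °C for minimum 48 hr; ATP measured via CellTiter-Glo, 30 min dark incubation, luminescence.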
KAT2A inh: qHTS Assay for Inhibitors of GCN5L2. Histone acetyltransferase KAT2A (Homo sapiens), Q92830. Potency, µM (titrated, usually from 58.9 µM), most hits filed as inhibitors. GCN5L2 HAT assay, ThioGlo1 CoA-SH fluorescence. 390,000 tested, 0.21% active
Target sequence (Q92830 whole entry, looked up): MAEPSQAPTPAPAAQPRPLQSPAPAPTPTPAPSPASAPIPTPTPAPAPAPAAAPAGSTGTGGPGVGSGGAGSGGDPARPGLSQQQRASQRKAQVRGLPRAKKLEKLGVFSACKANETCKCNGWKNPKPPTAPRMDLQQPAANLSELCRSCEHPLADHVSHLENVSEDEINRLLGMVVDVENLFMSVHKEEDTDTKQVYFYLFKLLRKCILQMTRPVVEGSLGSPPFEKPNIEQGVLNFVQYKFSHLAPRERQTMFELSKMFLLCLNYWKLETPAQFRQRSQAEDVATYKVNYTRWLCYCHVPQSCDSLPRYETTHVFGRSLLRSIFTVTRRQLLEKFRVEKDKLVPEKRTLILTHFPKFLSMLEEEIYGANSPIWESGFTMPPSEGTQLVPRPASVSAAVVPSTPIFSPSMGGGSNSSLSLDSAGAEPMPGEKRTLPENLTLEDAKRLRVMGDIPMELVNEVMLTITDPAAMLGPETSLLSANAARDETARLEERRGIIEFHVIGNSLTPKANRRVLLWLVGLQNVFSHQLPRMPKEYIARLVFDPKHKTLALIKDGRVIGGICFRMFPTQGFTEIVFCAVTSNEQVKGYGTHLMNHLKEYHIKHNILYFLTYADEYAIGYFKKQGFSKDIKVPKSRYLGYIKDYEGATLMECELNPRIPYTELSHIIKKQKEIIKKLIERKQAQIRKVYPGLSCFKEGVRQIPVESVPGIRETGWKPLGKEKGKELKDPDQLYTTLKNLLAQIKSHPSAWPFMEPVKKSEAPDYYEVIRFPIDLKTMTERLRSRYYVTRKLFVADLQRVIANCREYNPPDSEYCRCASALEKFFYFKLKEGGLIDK
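GCN5L2 (20nM final) in 50mM HEPES, 0.1mM EDTA pH 7.5, 0.01% Tween-20 was preincubated 15 min at room temperature with compound, then given ThioGlo1 (50uM), H3(1-25) peptide (75uM) and acetyl-CoA (70uM); CoA-thiol fluorescence (Ex340/Em540) was read at 0 and 20 min.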
TDP1 inh: qHTS Assay for Inhibitors of Tyrosyl-DNA Phosphodiesterase (TDP1) | recombinant TDP1, AlphaScreen DNA substrate cleavage | Tyrosyl-DNA phosphodiesterase 1 (Homo sapiens), Q9NUW8 | 350,000 tested, 0.28% active | Potency, µM (series often up to 130 µM), actives largely listed as inhibitors | AID 485290, 2010; also: nearly all actives have a fitted effect of over 40% in size
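Compounds were preincubated with Tdp1 (1 nM final) for 15 min at room temperature before substrate (15 nM final) started a 5 min reaction; beads (10 ug/ml final) were then added for 10 min before AlphaScreen detection.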
TDP1 cell CPT: qHTS for Inhibitors of human tyrosyl-DNA phosphodiesterase 1 (TDP1): qHTS in cells in presence of CPT | chicken DT40 Tdp1-/-;hTDP1 cells + 20 nM CPT, ATP luminescence, 48 h | Potency, µM (doses to about 46.2 µM), hits mostly inhibitors | 420,000 tested, 12% active; also: nearly all actives have a fitted effect of over 55% in size
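Chicken DT40 Tdp1-/- cells complemented with human TDP1, 400 cells/well, exposed to compounds plus 20 nM camptothecin for at least 48 h at 37 C; viability read as ATP content by CellTiter-Glo luminescence.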
PLK1 PBD block: qHTS for Inhibitors of PLK1-PDB (polo-like kinase 1 - polo-box domain): Primary Screen; Serine/threonine-protein kinase PLK1 (Homo sapiens), P53350; Plk1 PBD binding of FITC phosphopeptide, fluorescence polarization; Potency, µM, usual class: inhibitors; 360,000 tested, 2.8% active; AID 720504, 2013; also: series mostly up to about 57 µM; nearly all actives have a fitted effect of over 65% in size
VDR inhibitor: Inhibitors of the vitamin D receptor (VDR): qHTS. Vitamin D3 receptor (Homo sapiens), P11473. VDR-SRC2-3 peptide fluorescence polarization, 2 h. Potency, µM, usual class: inhibitors. 400,000 tested, 0.93% active. AID 504847, 2011
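Reagent solutions, kept cold and dark, are dispensed first; compounds are then pinned in at 23 nl, plates briefly spun, and incubated 2 h at ambient temperature. Inhibition of VDR–SRC2-3 peptide binding is read by fluorescence polarization.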
Numbers stand for hits. Only some compounds are listed: those with a hit (about 18% of all), similar ones and a draw of the others. Calls follow the shape of the dose curve; as a rule, active = well fitted curve in the direction sought with a large enough effect; inconclusive = small, poorly fitted or top-dose-only effect, or another doubt; inactive = no such curve, though single readings can be large; an effect the other way counts as inactive or inconclusive.

O=C(CSC1=Nc2ccccc2C2=NC(CC(=O)NC3CCCCC3)C(=O)N12)Nc1ccc(F)cc1 (centres undefined) was read as TDP1 cell noCPT inactive, KAT2A inh inactive, TDP1 inh inactive, TDP1 cell CPT inconclusive and VDR inhibitor inactive.
Screening OCCN1CCN(c2nc(-c3ccccc3O)nc3ccccc23)CC1 returned TDP1 cell noCPT 16.4µM, KAT2A inh inactive, TDP1 cell CPT inactive, PLK1 PBD block inactive and VDR inhibitor inactive.
Screening O=c1[nH]cnc(O)c1C1C=CC=CC=C1 returned TDP1 cell noCPT inconclusive, TDP1 cell CPT inactive, PLK1 PBD block inactive and VDR inhibitor 40µM.
For COC(=O)Nc1ccc(S(=O)(=O)N(C)C)cc1 the results were TDP1 cell noCPT inactive, TDP1 inh inactive, TDP1 cell CPT inconclusive, PLK1 PBD block inactive and VDR inhibitor inactive.
Screening [N-]=[N+]=Nc1ccc(C(=O)CSC[C@H](NC(=O)CC[C@H](N)C(=O)O)C(=O)NCC(=O)O)cc1 returned KAT2A inh 7.9µM, TDP1 inh inconclusive and VDR inhibitor 45µM.
`CCOc1cc(CNCc2ccc3c(c2)OCO3)ccc1OC` gave TDP1 cell noCPT inactive, KAT2A inh inactive, TDP1 cell CPT inactive, PLK1 PBD block inactive and VDR inhibitor inactive.
Cc1ccc(C(=O)NCCCN2CCOCC2)cc1 was read as TDP1 cell noCPT inactive, TDP1 cell CPT inactive, PLK1 PBD block inactive and VDR inhibitor inactive.
`O=C(NCc1ccccc1)c1cccc2c(-c3cccnc3)coc12` gave TDP1 cell noCPT inconclusive, TDP1 cell CPT inconclusive and PLK1 PBD block inactive.
Screening COC(=O)c1cc(Cl)c(NC(=O)c2ccc(C(C)(C)C)cc2)cc1OC returned TDP1 cell noCPT 18µM, KAT2A inh inactive, TDP1 inh inactive, TDP1 cell CPT 26µM, PLK1 PBD block inactive and VDR inhibitor inactive.
For Cc1ccc([N+](=O)[O-])cc1NC(=O)CN(C)CCOc1ccccc1 the results were TDP1 cell noCPT inconclusive, KAT2A inh inactive, TDP1 cell CPT inconclusive, PLK1 PBD block inactive and VDR inhibitor inactive.
`CCC(=O)Nc1nnc(S(=O)(=O)N(CC)c2cc(C)cc(C)c2)s1` gave TDP1 cell noCPT inactive, KAT2A inh inactive, TDP1 cell CPT inactive, PLK1 PBD block inactive and VDR inhibitor inactive.
O=S(=O)(c1ccc(NC(=S)N/N=C/c2ccc(O)c(O)c2)cc1)N1CCOCC1 was read as TDP1 cell noCPT inactive, KAT2A inh inactive, TDP1 inh inactive, TDP1 cell CPT inactive, PLK1 PBD block inactive and VDR inhibitor inactive.
COc1ccc(NC(=O)NC2COc3ccccc3C2)c(OC)c1 (centres undefined) was read as TDP1 cell noCPT inactive, KAT2A inh inactive, TDP1 inh inactive, TDP1 cell CPT inactive and VDR inhibitor inactive.
NS(=O)(=O)c1ccc(CCNC(=O)/C=C/c2ccc([N+](=O)[O-])cc2)cc1 was read as TDP1 cell noCPT 15µM, KAT2A inh inactive, TDP1 inh inactive, TDP1 cell CPT inconclusive, PLK1 PBD block inactive and VDR inhibitor inactive.
`Cc1ccc(NC(=O)c2cnn(-c3ccccc3)c2C)cc1C` gave TDP1 cell noCPT inconclusive, KAT2A inh inconclusive, TDP1 cell CPT inconclusive, PLK1 PBD block inactive and VDR inhibitor inactive.
Cc1ccc2cc(CCNS(=O)(=O)c3ccc(F)cc3)c(=O)[nH]c2c1C was read as TDP1 cell noCPT 18µM, KAT2A inh inactive, TDP1 cell CPT 21µM, PLK1 PBD block inactive and VDR inhibitor inactive.
Screening O=C(NCc1cccnc1)c1ccc(NC(=O)c2ccc([N+](=O)[O-])cc2)cc1 returned TDP1 cell noCPT 9.2µM, KAT2A inh inactive, TDP1 inh inactive, TDP1 cell CPT 13µM, PLK1 PBD block inactive and VDR inhibitor inactive.
